Measurements reported in PubChem BioAssay AID2599 (Sanford-Burnham Center for Chemical Genomics, 2010).
Out of some 330,000 compounds screened, about 5,800 (1.8%) were called active. This is one part of a sample in which actives are shown more often than they occur. Values without a mark were called inactive.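 How the source made its calls: active means inhibition above about 50% at the single tested dose (limit read from the data); inactive means the rest.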

What follows are molecules tested against Sentrin-specific protease 6 (Homo sapiens) (UniProt Q9GZR1) (assay: SENP6 protease inhibitors, primary screen, biochemical, luminescence, uHTS (AID 2599;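 further: plate controls were DMSO wells with enzyme for no effect and DMSO wells lacking enzyme for full effect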)). Conditions: Recombinant SENP6 catalytic domain, aminoluciferin luminescence; at 10 µM; active compounds read high.
Sentrin-specific protease 6 (Homo sapiens), sequence (Q9GZR1 628-1112 limits assumed): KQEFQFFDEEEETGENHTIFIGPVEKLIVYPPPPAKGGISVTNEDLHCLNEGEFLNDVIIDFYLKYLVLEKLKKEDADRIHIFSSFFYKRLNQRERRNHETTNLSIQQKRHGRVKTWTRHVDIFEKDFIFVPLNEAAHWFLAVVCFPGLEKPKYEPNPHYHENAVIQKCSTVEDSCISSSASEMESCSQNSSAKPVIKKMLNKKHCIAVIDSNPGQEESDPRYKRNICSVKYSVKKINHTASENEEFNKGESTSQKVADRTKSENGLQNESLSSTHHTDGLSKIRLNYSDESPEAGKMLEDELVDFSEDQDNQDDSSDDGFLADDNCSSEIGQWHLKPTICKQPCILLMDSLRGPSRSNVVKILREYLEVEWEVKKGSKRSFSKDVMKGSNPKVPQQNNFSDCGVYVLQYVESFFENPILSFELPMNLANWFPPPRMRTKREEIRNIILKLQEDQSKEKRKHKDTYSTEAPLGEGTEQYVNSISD
Work on `CC(C)=C(NC(=O)c1ccccc1)C(=O)N/N=C(\C)c1ccccc1O` yielded an inhibition of -21.8%.
`Cc1nc2ccc(C(=O)N/N=C/c3ccc(O)cc3)cc2[nH]1` showed an inhibition of -6.89%.
With `CCOC(=O)N1CCN(c2cc(C)c([N+](=O)[O-])cc2F)CC1` the inhibition was -3.66%.
With `COc1ccc(-n2nnnc2-c2nc3ccccc3s2)cc1` the inhibition was 54.6% (active).
`Cc1ccc2cc(/C=N/Nc3ccc(C(=O)O)cc3)c(Cl)nc2c1` was tested, and the inhibition was -25%.
For `Cc1cc(C)c(S(=O)(=O)c2ccc(F)cc2C)c(=O)[nH]1`, the inhibition was -7.65%.
Work on `Cc1nn(CC(=O)NC2CCCCC2)c(=O)c2cccn12` yielded an inhibition of 9.49%.
`O=C(C(=O)N1CCc2ccccc2C1)c1c[nH]c2ccccc12` gave an inhibition of -7.83%.
In the case of `CC(OC(=O)CN1C(=O)COc2ccccc21)C(=O)NCc1ccc(F)cc1` (centres undefined), the inhibition is reported as -3.56%.
`O=c1[nH]n(-c2ccc([N+](=O)[O-])cc2)c(=O)c2ccccc12` showed an inhibition of -18.2%.
For `CNc1nc(Nc2ccc(C)c(Cl)c2)nc(N)c1[N+](=O)[O-]`, the inhibition was 99.7% (active).
Work on `C=CCN1CCN(C(=O)CCCc2ccccc2)CC1` yielded an inhibition of 0.31%.
For `Cc1cccc(OCC(=O)Nc2ccc(C(=O)O)cc2NC(=O)COc2cccc(C)c2)c1`, the inhibition was 10.8%.
In the case of `COc1ccc(Br)cc1C(=O)NC(=S)Nc1cc(-c2nc3ccccc3[nH]2)ccc1C`, the inhibition is reported as 6.04%.
For `COc1ccc(NC(=O)C2C3C=CC(C3)C2C(=O)NCc2ccccn2)c(OC)c1` (centres undefined), the inhibition was 10.4%.
In the case of `Cc1cc2oc3ccc(NCCC4CCCN4C)cc3c(=O)c2cc1C` (centres undefined), the inhibition is reported as 2.23%.
With `O=C(Nc1ccc(Cl)cc1)Nc1ccc(C(=O)N2CCOCC2)cc1` the inhibition was -8.3%.
With `COc1ccc(C(=O)Nc2ccccc2C(=O)N/N=C/c2ccccc2OC)cc1` the inhibition was 66.7% (active).
Work on `O=C(/C=C/NCc1ccc(F)cc1)c1ccccc1` yielded an inhibition of -0.568%.
`O=C(CCNC(=O)c1ccccc1Cl)NCc1ccco1` was tested, and the inhibition was -14.5%.
`CC(C)Cc1cc(C(=O)Nc2cc(Br)ccc2O)no1` was tested, and the inhibition was 58.1% (active).
Molecule `CS(=O)(=O)Nc1ccccc1N=C(c1ccccc1)c1ccccc1` has an inhibition of -6.12%.
For `COc1cccc(C(=O)NNC(=O)c2cccc(F)c2)c1`, the inhibition was 0.598%.
Work on `Cc1cnc(C(=O)OCC(=O)N2CCc3ccccc32)cn1` yielded an inhibition of 0.963%.
Work on `CCS(=O)(=O)c1ccc(C(=O)NC)c(Cl)c1Cl` yielded an inhibition of 5.83%.
Molecule `CN(C)c1ccc(NC(=O)CN2C3CCCC2CC(NC(=O)c2ccccc2)C3)cc1` (centres undefined) has an inhibition of -8.69%.
In the case of `CC(C)(CNC(=O)c1ccc(Cl)c(S(=O)(=O)N2CCc3ccccc3C2)c1)N1CCOCC1`, the inhibition is reported as -0.183%.
`CCOc1ncccc1C(=O)N(C)CC(=O)Nc1ccc(F)cc1` was tested, and the inhibition was -13.5%.
In the case of `COc1cc(NC(=O)COC(=O)c2ccc([N+](=O)[O-])s2)cc(OC)c1OC`, the inhibition is reported as 68.2% (active).
`N/C(=N\OC(=O)CCC1CCCCC1)c1ccccn1` was tested, and the inhibition was 87.4% (active).
In the case of `CNc1nc(SC)nc(N(C#N)CC(=O)OC)n1`, the inhibition is reported as 11.5%.
`Cc1nc2ccccc2c(-c2ccccc2)c1C(=O)c1ccccc1` showed an inhibition of -18.6%.
In the case of `CCOc1ccc(C(c2c(C)[nH][nH]c2=O)c2c(C)[nH][nH]c2=O)cc1OCC`, the inhibition is reported as 16.7%.
For `Cc1cccc(-c2noc(CCC(=O)NC3CCCC3)n2)c1`, the inhibition was -13.6%.
Work on `O=C(O)CC(c1ccccc1F)N1Cc2ccccc2C1=O` (centres undefined) yielded an inhibition of -11.5%.
In the case of `CCn1cc(/C=C(\NC(=O)c2cc(OC)c(OC)c(OC)c2)C(=O)N2CCN(C)CC2)c2ccccc21`, the inhibition is reported as 0.634%.
For `Cc1[nH]n(C(N)=S)c(=O)c1N=Nc1ccc(Cl)cc1Cl`, the inhibition was 96.1% (active).
For `c1ccc2[nH]c(-c3nc4ccccc4[nH]3)nc2c1`, the inhibition was 97.2% (active).
For `O=C(NCc1ccncc1)C1CCN(C(=O)c2cccc(Cl)c2)CC1`, the inhibition was -3.02%.
In the case of `Cc1cc(NC(=O)c2ccc(F)cc2)ccc1NC(=O)c1ccco1`, the inhibition is reported as 43.7%.
Work on `CC(C)OCCCNC(=O)c1ccc(C2SCC(=O)N2Cc2ccco2)cc1` (centres undefined) yielded an inhibition of -6.37%.
For `COc1ccccc1CCNC(=O)CSc1nnc2ccc(-c3cccnc3)nn12`, the inhibition was 17%.
`CC(NC(=O)C1CCC(CNc2c(N3CCOCC3)c(=O)c2=O)CC1)c1ccccc1` (centres undefined) was tested, and the inhibition was -0.949%.
For `COc1cccc(-c2nc3cc(C)ccc3o2)c1`, the inhibition was 97.8% (active).
With `COc1ccc(-c2csc(Nc3ccccn3)n2)cc1` the inhibition was 81.9% (active).
For `COCCNc1nnc(SCC(=O)NNC(=O)c2ccco2)s1`, the inhibition was 0.175%.
With `O=C(O)CC/C(=C\c1cc2c(cc1Br)OCO2)c1nc2ccccc2s1` the inhibition was -4.31%.
Work on `CCc1noc(C)c1C(=O)Nc1nc(-c2ccccc2)cs1` yielded an inhibition of -13.3%.
With `Cn1c(-c2ccco2)nc2cc3ccccc3cc21` the inhibition was 98.6% (active).
Work on `C#CCOCCOCCOCCNc1nc(N2CCN(C(=O)C([C@@H](C)CC)n3cc(C(N)COC(=O)C(F)(F)F)nn3)CC2)nc(N2CCN(C(=O)[C@H](CCCCN)n3cc(C(N)CC(C)C)nn3)CC2)n1` (some centres undefined) yielded an inhibition of -9.82%.
`Cc1cccc(NS(=O)(=O)c2cccc(C(=O)NNC(=O)c3ccccc3O)c2)c1` was tested, and the inhibition was 64.3% (active).
Molecule `O=C(CN1CCCCC1)Nc1ccccc1C(=O)NC1CC1` has an inhibition of -13.9%.
`CCc1cccc(C)c1NC(=O)COC(=O)Cc1ccsc1` showed an inhibition of -15.1%.
`CC(C)CCNC(=O)Cn1c(=O)oc2cc(S(=O)(=O)N3CC(C)CC(C)C3)ccc21` (centres undefined) showed an inhibition of 2.44%.
In the case of `Cc1ccc(-c2cn3cc(C)ccc3n2)cc1`, the inhibition is reported as 65.4% (active).
For `COc1ccc(CC(NC(C)=O)C(=O)NC2CCN(C(=O)C3CC3)CC2)cc1OC` (centres undefined), the inhibition was -9.43%.
Molecule `O=c1ccc2cc(S(=O)(=O)Nc3ccccc3F)ccc2o1` has an inhibition of 16.4%.
Work on `O=C(Cc1ccccc1)Nc1c(Cl)ccc2nsnc12` yielded an inhibition of -21.2%.
`NS(=O)(=O)c1ccc(-c2ccc(/C=C3\SC(=O)NC3=O)o2)cc1` showed an inhibition of -21.1%.
With `Cc1nn(C)cc1C(=O)c1ccccc1` the inhibition was 0.575%.
Work on `Cc1cc(Nc2cccc(C)c2C)n2ncnc2n1` yielded an inhibition of -7.33%.
`COc1cc(/C=N/Nc2nn3cnnc3c3ccccc23)cc(OC)c1OC` showed an inhibition of 2.31%.
In the case of `COc1cccc(-c2nnc(SCCOc3ccc4c(C)cc(=O)oc4c3)o2)c1`, the inhibition is reported as -18.6%.
In the case of `CCOC(=O)c1cccc(NC(=O)c2ccc(F)cc2F)c1`, the inhibition is reported as 53.3% (active).
Work on `O=S(=O)(NC1CCCCC1)c1ccc(F)c2ccccc12` yielded an inhibition of -13.8%.
In the case of `Cc1ccc(N2C(=O)C(NC(=O)c3c(F)cccc3F)(C(F)(F)F)C3=C2CC(C)(C)CC3=O)cc1` (centres undefined), the inhibition is reported as -5.98%.
In the case of `COc1ccc(S(=O)(=O)N2CCC(C(=O)NCCC(=O)NCc3cccc(OC)c3)CC2)cc1`, the inhibition is reported as 0.176%.
`COc1cc(OC)cc(C(=O)OCC(=O)Nc2ccc(F)cc2F)c1` was tested, and the inhibition was 3.41%.
With `CCOc1ncccc1C(=O)Nc1ccc(S(=O)(=O)Nc2nc(C)cc(C)n2)cc1` the inhibition was -19.1%.
`COC(=O)c1ccccc1NC(=O)C1CCN(S(=O)(=O)c2cc(OC)ccc2OC)CC1` showed an inhibition of -0.874%.
In the case of `Cc1cc(NC(=O)c2ccccc2C)no1`, the inhibition is reported as -1.58%.
Work on `Cc1cc(C)nc(-n2nc(C)cc2NC(=O)c2ccc(F)cc2F)n1` yielded an inhibition of 6.48%.
`CC(=O)N1C(=O)/C(=C2\SC(=S)N(NC(=O)c3ccc(O)cc3)C2=O)c2ccccc21` was tested, and the inhibition was 80.2% (active).
`O=C(CCCN1C(=O)c2ccccc2C1=O)Oc1ccc(Cl)cc1` was tested, and the inhibition was 1.14%.
In the case of `Cc1csc(OCC(=O)Nc2ccc(C)c(C)c2)n1`, the inhibition is reported as -7.65%.
In the case of `CCNC(=S)N1CCN(S(=O)(=O)c2ccc(Cl)s2)CC1`, the inhibition is reported as -2.28%.
In the case of `Cc1noc(C)c1CSc1nc2cc(S(=O)(=O)N3CCOCC3)ccc2o1`, the inhibition is reported as 3.51%.
With `COc1ccc(CNC(=O)COc2ccccc2C(=O)c2cnn(-c3ccccc3)c2)cc1OC` the inhibition was 82.5% (active).
`O=c1c2cc(-c3ccccc3)sc2nc2n1N=C(c1cccs1)CS2` was tested, and the inhibition was 73.2% (active).
`C=CCOc1ccc(/C=N/NC(=O)C(C)Sc2ccccn2)cc1OCC` (centres undefined) gave an inhibition of -0.571%.
Molecule `Cc1ccccc1C(=O)N1CCN(c2ccc(NC(=O)c3cccs3)cc2)CC1` has an inhibition of -5.79%.
`Nc1cccc(CCc2nc3ccccc3[nH]2)c1` gave an inhibition of -9.91%.
For `COc1ccc(S(=O)(=O)N2CCOC23CCN(S(=O)(=O)c2ccc([N+](=O)[O-])cc2)CC3)cc1`, the inhibition was -0.227%.
With `O=C(Nc1ccccc1F)c1ccc2c(c1)OCO2` the inhibition was 71.4% (active).
For `CCOC(=O)c1ccc(NC(=O)c2cc(=O)[nH]c3ccccc23)cc1`, the inhibition was -1.31%.
In the case of `Cc1nc2nc(CSc3nc4ccccc4s3)cc(=O)n2[nH]1`, the inhibition is reported as -34.9%.
For `N#Cc1c(N2CCCCC2)nc(N)c2c(N)nc(SCC(=O)O)cc12`, the inhibition was 74.6% (active).
In the case of `CCCc1ccc(OCCNC(=O)c2ccco2)cc1`, the inhibition is reported as 14.5%.
Molecule `COc1ccc(C(=O)Nc2ccc3nc(N4CCCCC4)cc(C)c3c2)cc1OC` has an inhibition of -7.43%.
With `COc1ccc(-c2nc(-c3ccccc3)no2)c(OC)c1` the inhibition was 97.7% (active).
For `COc1ccc(OC)c(S(=O)(=O)N2CCCC(C(=O)NCCc3ccccc3)C2)c1` (centres undefined), the inhibition was -9.45%.
`C=CCN(CC=C)C(=O)COC(=O)c1n[nH]c2ccccc12` showed an inhibition of -20.6%.
With `COc1cccc(Nc2nc(N)c([N+](=O)[O-])c(NCc3ccco3)n2)c1` the inhibition was -15.6%.
For `O=c1oc2ccccc2cc1-c1cn(-c2ccccc2)c(=S)[nH]1`, the inhibition was 94% (active).
With `O=[N+]([O-])c1ccc(N/N=C/c2ccccc2)cc1` the inhibition was 0.552%.
For `COc1cccc(-c2ccc3c(c2)S(=O)(=O)c2cccc(C(=O)O)c2C3=O)c1OC`, the inhibition was -1.89%.
For `O=C(CN1CCCSc2ccccc21)N1CCN(S(=O)(=O)c2cccc(F)c2)CC1`, the inhibition was -22.3%.
For `O=C(CCN1C(=O)[C@H]2CC=CC[C@H]2C1=O)NCc1nc(-c2ccccc2)no1`, the inhibition was -11%.
`Cc1onc(C(=O)Nc2ccc3c(c2)OCO3)c1[N+](=O)[O-]` gave an inhibition of 0.864%.
